Source: PubChem BioAssay (National Center for Advancing Translational Sciences (NCATS))
GLP1R cytotox – cytotoxic in the GLP-1 receptor inverse agonist counter-screen. HEK293 cAMP-luciferase reporter cells, luminescence, 24 h. Potency, µM (titrated, usually from 38.3 µM), for inactives: top-dose activity change, negative = inhibition, most hits filed as inhibitors. hit rate 0.13% among 410,000. AID 624418;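 further: loss of luciferase light is scored as toxicity; on the % scale 0 is the no-effect control and ±100 the full control effect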
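Seeding density was 200 cells/uL; after overnight-length (12 h) culture, 23 nL compounds went on for 24 h at 37 °C. Readout used a luciferase detection reagent, luminescence taken after 12 min at room temperature.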
GLP1R inv ag – GLP-1 receptor (human) inverse agonism | HEK293 GLP-1R CRE-luciferase, luminescence, 24 h; GLP-1R form is constitutively active | hit rate 1.6% among 410,000 | Potency, µM (doses to about 38.3 µM), for inactives: at the highest dose activity change, negative = inhibition, actives largely listed as inhibitors | P43220; further: on the % scale 0 is the no-effect control and ±100 the full control effect; nearly all actives have a fitted effect of over 55% in size
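Cells are plated, allowed 12 hours at 37 deg C, then treated with compounds for 24 hr before luciferase detection reagent is added and luminescence is read after 12 min at room temperature. The HEK293 line carries constitutively active GLP-1R with a cAMP-responsive reporter.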
PTHR1 ag – agonists of human PTHR1 parathyroid hormone receptor; HEK293 GP2 PTHR1 cells, GloSensor cAMP luminescence, 1 h; Potency, µM (top dose mostly 115 µM), for inactives: at the highest dose activation, hits mostly activators; hit rate 0.075% among 410,000; Q03431; further: nearly all actives have a fitted effect of over 55% in size
Target sequence (Q03431 whole entry, looked up): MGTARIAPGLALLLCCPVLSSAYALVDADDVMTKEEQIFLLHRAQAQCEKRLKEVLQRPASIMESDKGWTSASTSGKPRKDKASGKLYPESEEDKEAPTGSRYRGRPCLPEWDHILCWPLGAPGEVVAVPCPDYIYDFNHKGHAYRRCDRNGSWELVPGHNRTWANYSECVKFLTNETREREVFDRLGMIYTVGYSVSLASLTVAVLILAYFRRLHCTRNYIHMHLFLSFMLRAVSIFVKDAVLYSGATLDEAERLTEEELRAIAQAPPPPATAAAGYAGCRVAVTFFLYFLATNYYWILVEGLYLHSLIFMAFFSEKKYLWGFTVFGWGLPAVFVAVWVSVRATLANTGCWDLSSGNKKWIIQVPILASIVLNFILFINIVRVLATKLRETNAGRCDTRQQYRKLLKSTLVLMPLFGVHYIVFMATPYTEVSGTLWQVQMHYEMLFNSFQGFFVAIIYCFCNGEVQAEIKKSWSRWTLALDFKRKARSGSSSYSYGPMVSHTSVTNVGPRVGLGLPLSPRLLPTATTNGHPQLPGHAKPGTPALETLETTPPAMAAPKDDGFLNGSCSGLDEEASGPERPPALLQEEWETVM
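HEK-293-derived GP2 cells expressing PTHR1 and a GloSensor cAMP reporter, 3,000/well, plated overnight, given luciferin plus IBMX (each 0.5 mM as added) for 1 h at 37 °C, then compound for 1 h at 37 °C. Luminescence was read after 15 min at room temperature.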
GLP1R ag – agonists of human GLP-1 receptor; Potency, µM (series often up to 45.6 µM), inactives show at the highest dose activation, most hits filed as activators; AID 624172; P43220; HEK293 GLP-1R CRE-luciferase, luminescence, 4-6 h; cells express a hypersensitive GLP-1R form; hit rate 0.007% among 380,000; further: % of control where 0% means no effect
The depositor's hits bear a star; i = inactive; ? = inconclusive; nt = not tested or not shown; ! = not active in a repeat; [ ] = remark or other dose. In the library only some 1.7% were active in any assay of this set; here they are far more common. The call rests on the fitted dose curve; in most records, active means well fitted curve in the direction sought with a large enough effect; inconclusive means small, poorly fitted or top-dose-only effect, or another doubt; inactive means no such curve, though single readings can be large; an effect the other way counts as inactive or inconclusive. Potency means the concentration at half of the fitted maximal effect.

SMILES	GLP1R cytotox	GLP1R inv ag	PTHR1 ag	GLP1R ag
COc1ccc2ncc3c(-c4ccc(C)c(C)c4)nn(CC(=O)Nc4ccccc4)c3c2c1	6%	8%	i	nt
Cc1noc(C)c1COc1ccccc1C(=O)N(C)CC(=O)Nc1ccc(Cl)c(Cl)c1	-10%	10µM*	-2%	1%
Cc1ccc([C@@H]2CC=C(C(=O)O)[C@H](c3ccc(Cl)cc3)N2S(=O)(=O)c2ccccc2C)cc1	-18%	8.9µM*	-29%	-3%
CCc1ccc(CNC(=O)c2ccc3c(c2)c(C)c(C)n3Cc2ccccc2)cc1	2%	10µM*	i	nt
CCC(C)(C)OC(=O)N[C@@H](Cc1c[nH]c2ccccc12)C(=O)N[C@@H](CCSC)C(=O)N[C@@H](CC(=O)O)C(=O)N[C@@H](Cc1ccccc1)C(N)=O	nt	nt	nt	-1%
CCOC(=O)c1c(NC(=O)CNCCO)sc(C)c1C	14%	0%	i	?
CCN(CC)CC1C(=O)N(c2ccc(OC)cc2)C1c1ccccc1 (centres undefined)	1%	10µM*	i	13%
Cc1csc2nc(COC(=O)c3ccc(NC(=O)c4ccccc4Br)cc3)cc(=O)n12	0%	?	-11%	nt
CCCCCCCCCCCCCCCC[n+]1cccc2ccccc21	?	?	-7%	-18%
CC1Cc2ccccc2N1C(=S)NC(=O)c1cccc(Br)c1 (centres undefined)	?	?	i	5%
O=C(CCCCCCCCC#CI)Oc1ccccc1	nt	nt	nt	-1%
CC1=C(C(=O)OC2CCCC2)C(c2coc3ccccc3c2=O)C2=C(CC(C)(C)CC2=O)N1 (centres undefined)	-8%	2.5µM*	-52%	15%
COc1ccccc1NC(=S)NCCSc1ccc(Cl)cc1	2%	1%	i	10%
CSc1cccc(Nc2cc(C(=O)NCCc3ccc(Cl)cc3)c3ccccc3n2)c1	4%	5µM*	18%	-15%
COCCN1CCN(c2cc(-c3ccccc3)nc3cc(-c4cccc(F)c4)nn23)CC1	66%	7.9µM*	-9%	-18%
CC(C)CC(NS(=O)(=O)c1ccccc1)C(=O)O (centres undefined)	1%	4%	i	-9%
Cc1ccccc1Nc1scc(-c2ccc(Cl)cc2)[n+]1-c1ccccc1C	-19%	10µM*	-15%	-1%
Oc1c(N=NC(=S)Nc2ccccc2F)c2ccccc2n1Cc1ccccc1Cl	6%	-22%	-12%	-3%
CCOC(=O)C(CC)N1CCN(Cc2ccc(F)cc2)C(=O)C1=O (centres undefined)	-5%	12%	-23%	nt
COc1cc(OC)c(NC(=O)C(C)n2c(=O)cc(-c3ccccc3)c3c(C)nn(C)c32)cc1Cl (centres undefined)	5%	10%	-4%	nt
CCOc1ccc(NC(=O)CCSc2nc3c(c(CC)c2C#N)C(=O)CC(C)(C)C3)cc1	8%	?	i	-9%
COc1cc(NC(=O)CN(C)S(=O)(=O)c2ccc3[nH]c4c(c3c2)CCCC4)cc(OC)c1OC	-11%	?	-29%	nt
C=CCN(c1ccccc1Cl)S(=O)(=O)c1cccc(C(=O)NCCc2ccc(OC)cc2)c1	-4%	4.5µM*	i	-3%
CC(C)(C)n1nnnc1C(c1cccnc1)N(Cc1ccccc1)Cc1ccco1 (centres undefined)	63%	108%	i	0%
CCN(CC)S(=O)(=O)c1ccc2oc(SCC(=O)NC3CC3)nc2c1	18%	1%	-13%	-7%
SMILES	GLP1R cytotox	GLP1R inv ag	PTHR1 ag	GLP1R ag
CCOc1ccc(NC(=O)c2cnn(-c3ccc(C)c(C)c3)c2C2CCN(C(=O)OC(C)(C)C)CC2)cc1	1%	15%	i	nt
CCN(CC)Cc1cc(Nc2ccnc3cc(Cl)ccc23)ccc1O	?	11µM*!	-15%	0%
Cc1cccc(N2CCN(CC(=O)Nc3ccc(S(=O)(=O)N4CCOCC4)cc3)CC2)c1C	1%	11µM*	-30%	-4%
CCOCN(C(=O)Cn1c(C)nc2ccccc21)c1c(C)cccc1CC	11%	-13%	-7%	nt
Cc1ccc(S(=O)(=O)CC(=O)Nc2sc3c(c2C#N)CCCC3)cc1	2%	8%	?	nt
S=C(NCc1cccs1)Nc1cc(Cl)cc(Cl)c1	?	8.9µM*	-16%	1%
Cc1ccc(NC(=O)COC(=O)c2c(-c3ccccc3)noc2C)cc1	-9%	10µM*	-43%	11%
CCn1cc2nc(SCc3cccc(C(F)(F)F)c3)n(CCc3ccccc3)c(=O)c2n1	3%	?	-3%	nt
COc1ccccc1NC(=O)c1sc2nc(-c3cc4cc(Cl)ccc4oc3=O)[nH]c(=O)c2c1C	-12%	16%	-2%	nt
Cc1nn(-c2ccc(N3CCCCC3)nn2)c(C)c1CCC(=O)NCc1ccc(OC(C)C)cc1	-5%	4%	-10%	nt
CCOC(=O)Nc1ccc2c(c1)C(=NNC(N)=S)c1ccccc1-2	4µM*	?	-39%	-18%
O=C(C1COc2ccccc2O1)N1CCN(Cc2ccc(Br)cc2F)CC1 (centres undefined)	7%	11µM*	-92%	7%
COc1ccccc1C(=O)NNC(=O)c1nn(Cc2ccccc2)c(=O)c2ccccc12	10µM*	?	i	10%
O=C(Cn1c(=O)n(Cc2nc(-c3ccccc3)no2)c(=O)c2ccccc21)Nc1cccc(C(F)(F)F)c1	1%	11%	-21%	nt
CC1CCN(c2ccc(-c3cccc(NC(=O)C(F)(F)F)c3)nn2)CC1	81%	1µM*	-26%	-3%
COc1ccccc1NC(=S)NC1CCCCCCCCCCC1	0.5µM*	?	i	-5%
Cc1[nH]c(=S)c(C#N)c(C)c1CC(=O)c1ccc(Br)cc1	-2%	-19%	14µM*	0%
CCOc1ccc(S(=O)(=O)Nc2cccc(OC)c2)c2cccnc12	-11%	14%	-33%	2%
CCOC(=O)c1cc(S(=O)(=O)N2CCN(c3cc(Cl)ccc3C)CC2)[nH]n1	0%	-1%	-9%	nt
CO[C@H]1C[C@@H]2CC[C@@H](C)[C@@](O)(O2)C(=O)C(=O)N2CCCC[C@H]2C(=O)O[C@H]([C@H](C)C[C@@H]2CC[C@@H](OCCO)[C@H](OC)C2)CC(=O)[C@H](C)/C=C(\C)[C@@H](O)[C@@H](OC)C(=O)[C@H](C)C[C@H](C)/C=C/C=C/C=C/1C	nt	nt	nt	15%
OC(CNCCc1ccc(Cl)cc1)COc1cc(Cl)ccc1Cl (centres undefined)	?	10µM*	-24%	3%
